Measurements taken from PubChem BioAssay AID900 (National Center for Advancing Translational Sciences (NCATS), 2007).
Where “and” joins values, the source holds several entries; their conditions need not be identical. Equal values may be shown once. The whole screen tested about 75,000 compounds, of which about 20 (0.03%) were called active. Another 1% or so got no clear call; they are omitted. The call rests on the fitted dose curve; in most records, active means well fitted inhibition curve with a large enough effect; inconclusive means small, poorly fitted or top-dose-only effect; inactive means flat fitted curve, though single readings scatter. Not all results are given here. Square brackets hold non-standard residues; d marks the D form. Side chains are listed from the residue outwards. Peptide text beside a SMILES is read from it. * marks the point of attachment. X1 = CCC(C)C(N)C1=NC(C(=O)*)CS1; Orn = NCCC[CH](N)C(=O)O

target: Caspase-1 (Homo sapiens) (UniProt P29466); assay: qHTS Assay for Allosteric/Competitive Inhibitors of Caspase-1; settings: Caspase-1 enzyme, Ac-WEHD-AFC fluorogenic rate; series mostly up to 57.5 µM; activity change, negative = inhibition: at the top concentration;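 further: plate controls were vehicle for no effect and no substrate for full effect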
Excerpt: NIH Molecular Libraries Screening Centers Network [MLSCN]
NIH Chemical Genomics Center [NCGC]
PI Name: Dr. James Wells,
Dr. Enrique Perez-Paya, Dr.Janice Williams, Dr. Dennis Wolan, a person
The caspases (Cysteine Aspartyl Protease) comprise a related family of 14 dimeric proteases that are critical mediators of apoptosis (programmed cell death) and inflammation. The caspases represent an important class of drug targets for stroke, ischemia, cancer and inflammatory diseases. […] One goal of this project was to identify compounds that act as allosteric inhibitors via stabilizing the procaspase form of the enzyme. Previous work in Well's laboratory has shown that such allosteric inhibitors can be identified and these act by binding at the dimer interface of enzyme (Hardy, Lam et al., 2004).
The biochemical assay was configured using purified caspase 1 at a high enzyme concentration to promote formation of the homodimers and thus facilitate the identification of allosteric inhibitors. The overall goal was to identify reversible inhibitors with better drug-like properties than the currently available set of aspartyl-containing peptidomimetics that covalently bind the active site. Caspase 1 was assayed using the profluorescent substrate Ac-WEHD-AFC. After initiation of the assay with substrate the plates were rapidly read using an automated robotic system (Kalypsys, Inc.) to maintain consistent timing. A kinetic mode of detection was used where the initial rate was collected (estimated final product formation was ~10%). Compounds were screened as a concentration-titration series that ranged from 57 uM to 0.7 nM. Below is the protocol used for caspase 1.
NCGC Assay Protocol Summary:
Caspase 1 was prepared in buffer (50 mM HEPES pH 7.5, 50 mM KCl, 200 mM NaCl, 10 mM DTT, 0.1% CHAPS) at a concentration of 66.6 nM and 3 uL was dispensed to all wells using black solid Kalypsys 1536-well plates. 20 nL of DMSO containing compounds was added using a pin-tool (Kalypsys Inc.) to columns 5-48. Then 20 nL of DMSO solution from a control plate was added to columns 1-4. Controls were: Column 1, 16 point titration with each concentration in duplicate (1:1 dilutions in DMSO; final starting concentration was 57 uM) of the caspase 1 inhibitor Ac-WEHD-CHO (Alexis Biochemicals); Column 2, a 16 point titration with each concentration in duplicate of the free AFC fluorophore prepared in DMSO (Alexis Biochemicals), final starting was 40 uM; Column 3 neutral (DMSO only) control; Column 4: DMSO alone, to serve as a negative control (no substrate was added). Then 1 uL of 20 uM the substrate Ac-WEHD-AFC (Alexis Biochemicals) prepared in the same buffer was dispensed to all wells except columns 2 and 4 and the plates were immediately transferred (< 1 min) to the Viewlux. The plates were then exposed using 405 nm excitation/520 nm emission filters for 4 sec and read at 20 sec intervals for 3 min. Final enzyme concentration was 50 nM and the final substrate concentration was 5 uM.
Concentration-response curves were fitted to the data calculated from slope of the linear regression of fluorescent intensity versus time (the rate). The concentration-effect curves were then classified based on curve quality (r2), response magnitude and degree of measured activity. […] Inconclusive compounds had appreciable concentration-dependent effects on both the measured rate and the interpolated basal fluorescence intensity at the start of the reaction but where the basal fluorescent intensity was marginal (e.g. < 10-fold). Inconclusive compounds also encompass highly fluorescent compounds (>100-fold increases in fluorescent intensities values relative to controls) where artificial concentration-dependent decreases in the rate occurred at high compound concentrations due to fluorescent interferences.
Keywords: Caspase 1, proteases, profluorescent, MLSMR, MLSCN, NIH Roadmap, qHTS, NCGC

Activity change, negative = inhibition, inactive:
COC(=O)[C@@H]1CC[C@H](C)[C@@H](c2ccc(C)cc2)N1C(=O)c1ccc(/C=N\O[C@@H](C)c2cn([C@H](CO)Cc3ccccc3)nn2)cc1 -0.293% [at 11.5 µM] and 3.03% [at 11.5 µM]
CO[C@H]1COC(=O)[C@@H](OCc2ccccc2)/C=C\[C@H](C)[C@@H](OC)COC(=O)[C@H](OCc2ccccc2)/C=C\[C@@H]1C -1.1% [at 11.5 µM]
CCOC(=O)N1CCN(C(=O)c2cn(C)c3ccc(S(=O)(=O)N4CCCC4)cc3c2=O)CC1 1.44%
COC(=O)[C@@H]1C[C@@]2(O)[C@@H](O)[C@@H](O)[C@@H](O)C[C@H]2N1Cc1ccc(C)s1 -0.674%
C/C(Cl)=C\Cn1c(Nc2cccc(C)c2)nc2c1c(=O)n(C)c(=O)n2C 1.24%
CC(C)[C@H]1CC[C@@H](C)C[C@H]1O -4.11%
CCC(=O)Nc1nc(OC)cc(OC)n1 -0.774%
Nc1nc2c(nc(Cl)n2C2OC(CO)C(O)C2O)c(=O)[nH]1 (centres undefined) -0.0059%
CC(=O)OCC(=O)[C@@]1(O)CCC2C3CCC4=CC(=O)CC[C@@]4(C)[C@]3(F)C(O)C[C@]21C (some centres undefined) 1.49%
O=c1c(O)c(-c2ccc(O)cc2)oc2ccccc12 1.6%
C=CCn1c(SCc2cc(C(=O)OC)c(C)o2)nnc1-c1ccncc1 -3.64%
C[C@@H](c1ccccc1)N1C(=O)[C@H]2[C@H]3[C@H](O)[C@H](O)C/C(=N/OC[C@@H](O)COCc4ccco4)[C@@H]3CC[C@@H]2C1=O -0.613% [at 11.5 µM]
CCCCCCCCCCCCCCCC(=O)OC/C=C(C)/C=C/C=C(C)/C=C/C1=C(C)CCCC1(C)C 0.363%
Cn1c(N)c(C(=O)COC(=O)c2cc(C(F)(F)F)nc3c(C(F)(F)F)cccc23)c(=O)n(C)c1=O -3.83%
COc1cccc([C@H](O)Cn2cc(-c3ccc(CON=C(C)C)cc3)nn2)c1 -1.21% [at 11.5 µM]
CC1(C)OC2CC3C4CCC5=CC(=O)CCC5(C)C4(F)C(O)CC3(C)[C@]2(C(=O)CCl)O1 (some centres undefined) -2%
CC(C)c1ccc(OCC(O)Cn2cnc3ccccc32)cc1 (centres undefined) -1.04%
CCC(C)C(N)C1=NC(C(=O)NC(CC(C)C)C(=O)NC(CCC(=O)O)C(=O)NC(C(=O)NCCCCC2NC(=O)C(CC(N)=O)NC(=O)C(CC(=O)O)NC(=O)C(Cc3cnc[nH]3)NC(=O)C(Cc3ccccc3)NC(=O)C(C(C)CC)NC(=O)C(CCCN)NC2=O)C(C)CC)CS1 (stereo not drawn) (cyclo(DNK([Ile-Glu-Leu-X1])[Orn]IFH); configuration not given here) -2.89%
COC(=O)[C@@H]1C[C@@]2(O)[C@H](O)[C@H](O)[C@H](O)C[C@H]2N1CC1CCCCC1 -0.903%
CCCN1[C@H](C(=O)OC)C[C@@]2(O)[C@@H](O)[C@@H](O)[C@@H](O)C[C@@H]12 -0.752%
CCOC(=O)N/N=C1/C[C@@H](O)[C@@H](O)[C@@H]2[C@@H]3C(=O)N(CC)C(=O)[C@H]3CC[C@H]12 0.333% [at 11.5 µM]
CSc1nnc2c(n1)OC(c1ccsc1)N(C(C)=O)c1ccccc1-2 (centres undefined) -16%
COc1ccc(COC(=O)N/N=C2/C[C@@H](O)[C@@H](O)[C@@H]3[C@@H]4C(=O)N([C@@H](C)c5ccccc5)C(=O)[C@H]4CC[C@@H]23)cc1 -3.18% [at 11.5 µM]
C/C=C(/C)C(=O)OC1Cc2c(ccc3ccc(=O)oc23)OC1(C)C (centres undefined) -0.913%
